For assay [1], the system named is Human papillomavirus type 1a protein E7 (residues 44-93). As to the kind of experiment: small molecules binding HPV E7 44-93 – biochemical, small-molecule microarray, residues 44-93, 635 nm fluorescence, primary screen (AID 1108).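 Note: E7 fragment applied at 1 µg/mL in TBST for 1 h at 4 C; score combines spot fluorescence with its signal to noise ratio.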 Particulars: fluorescence 635 nm, higher = more signal.
Assay [2] can be described thus: hepatitis C replication reporter changes, two-sided – Huh7 cells, luciferase reporter, HCV replication inhibitor project, primary screen (AID 1109).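 Note: huh7 hepatoma cells harbouring a luciferase neomycin HCV replicon reporter; luciferase luminescence as measure of HCV replicon replication; test concentration not given here.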 Particulars: Huh7 HCV replicon luciferase reporter, 48 h; higher = more signal. (In general: Reporter assays use an easily measured gene product as a stand-in for the process of interest.)
Assay [3] deals with Left-right determination factor 2 (Homo sapiens) (UniProt O00292). As to the kind of experiment: small molecules binding LEFTY2 protein – biochemical, small-molecule microarray, 635 nm fluorescence scan, primary screen (AID 1110). The note with it: higher = more signal.
Sequence of Left-right determination factor 2 (Homo sapiens) (O00292 whole entry, looked up): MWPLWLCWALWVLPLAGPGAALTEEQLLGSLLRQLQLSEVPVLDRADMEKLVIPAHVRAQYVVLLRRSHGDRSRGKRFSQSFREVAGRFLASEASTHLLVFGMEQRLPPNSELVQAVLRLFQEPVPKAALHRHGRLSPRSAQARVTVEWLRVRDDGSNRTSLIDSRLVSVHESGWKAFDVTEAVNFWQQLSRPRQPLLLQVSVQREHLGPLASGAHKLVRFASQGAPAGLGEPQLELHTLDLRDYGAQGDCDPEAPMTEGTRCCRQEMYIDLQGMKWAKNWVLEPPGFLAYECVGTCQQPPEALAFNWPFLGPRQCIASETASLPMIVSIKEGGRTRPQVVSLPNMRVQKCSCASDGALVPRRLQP
Assay [4] has as its target Calmodulin-1 (Homo sapiens) (UniProt P0DP23). As to the kind of experiment: small molecules binding calmodulin-1 with EGTA – biochemical, small-molecule microarray, Cy5-labelled CALM1, profiling panel (AID 1111).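 Note: labelled calmodulin applied in Tris saline Tween buffer holding calcium plus EGTA and DTT.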 Particulars: Cy5-CALM1 binding fluorescence, higher = more signal.
Assay [5] shares this target. As to the kind of experiment: small molecules binding Ca-loaded calmodulin-1 – biochemical, small-molecule microarray, Cy5-labelled CALM1, plus calcium, artefact control for SMM control-protein annotation, profiling panel (AID 1112).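 Note: score merges spot fluorescence with signal to noise from triplicate slides.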 The note with it: Cy5-CALM1 binding fluorescence, higher = more signal.
The nature of assay [6]: probe aWnt5a binding to arrayed compounds – biochemical, biotinylated probe, 635/667 nm fluorescence, primary screen (AID 1113).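 Note: score merges 667 nm fluorescence intensity with signal-to-noise per printed feature.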 Particulars: small-molecule microarray, higher = more signal.
The nature of assay [7]: probe aShh binding to arrayed compounds – biochemical, biotinylated probe, 635/667 nm fluorescence, primary screen (AID 1114).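 Note: probe is biotin-labelled aShh protein from a stem cell growth factor screen; measures binding of labelled protein to compounds printed on the slide; score merges feature fluorescence at 667 nm with signal-to-noise.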 The note with it: small-molecule microarray, higher = more signal.
Assay [8] can be described thus: probe aNog binding to arrayed compounds – biochemical, biotinylated probe, 635/667 nm fluorescence, primary screen (AID 1115).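 Note: probe is biotinylated aNog protein used at 0.15 µg/mL for 1 h at 4 C; z-score combines 667 nm fluorescence of each spot with its signal to noise.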 Particulars: small-molecule microarray, higher = more signal.
In assay [9] the target is Torsin-1A-interacting protein 1 (Homo sapiens) (UniProt Q5JTV8). As to the kind of experiment: compound microarray binding of lysate hLAP1 – cell lysate, small-molecule microarray, COS7 lysate, 635/667 nm fluorescence, primary screen (AID 1116). Particulars: 635 nm fluorescence, higher = more signal.
Sequence of Torsin-1A-interacting protein 1 (Homo sapiens) (Q5JTV8 whole entry, looked up): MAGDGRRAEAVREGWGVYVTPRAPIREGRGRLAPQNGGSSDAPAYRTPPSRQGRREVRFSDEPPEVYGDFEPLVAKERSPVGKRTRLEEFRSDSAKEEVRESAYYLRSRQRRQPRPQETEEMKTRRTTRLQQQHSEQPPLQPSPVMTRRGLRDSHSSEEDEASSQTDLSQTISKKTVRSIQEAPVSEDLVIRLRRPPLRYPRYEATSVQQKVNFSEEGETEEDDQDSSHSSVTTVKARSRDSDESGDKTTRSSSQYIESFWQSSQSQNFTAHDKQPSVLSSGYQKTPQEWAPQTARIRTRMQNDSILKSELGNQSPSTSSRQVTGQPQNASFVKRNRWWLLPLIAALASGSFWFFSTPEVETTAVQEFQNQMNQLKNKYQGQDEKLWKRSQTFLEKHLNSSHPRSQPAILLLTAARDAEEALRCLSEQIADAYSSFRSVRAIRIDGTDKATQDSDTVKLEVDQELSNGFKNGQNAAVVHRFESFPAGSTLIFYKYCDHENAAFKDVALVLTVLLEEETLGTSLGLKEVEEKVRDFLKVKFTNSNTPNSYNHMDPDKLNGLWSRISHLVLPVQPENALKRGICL
The target of assay [10] is Alpha-bungarotoxin (Bungarus multicinctus) (UniProt P60615). As to the kind of experiment: compounds binding labelled alpha-BTX control protein – biochemical, small-molecule microarray, Alexa647 label, 635/667 nm fluorescence, artefact control for SMM control protein annotation, profiling panel (AID 1117). The note with it: alpha-BTX-A647 binding fluorescence, higher = more signal.
Sequence of Alpha-bungarotoxin (Bungarus multicinctus) (P60615 whole entry, looked up): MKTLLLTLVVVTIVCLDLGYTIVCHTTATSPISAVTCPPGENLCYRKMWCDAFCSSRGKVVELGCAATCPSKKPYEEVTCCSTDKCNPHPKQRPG

The next assay concerns the target Albumin (Bos taurus) (UniProt P02769). As to the kind of experiment: compounds binding labelled BSA control protein – biochemical, small-molecule microarray, Alexa647 label, 635/667 nm fluorescence, artefact control for SMM control protein annotation, profiling panel (AID 1118).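 Note: score merges 667 nm emission intensity and signal-to-noise per printed compound spot.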 The note with it: BSA-A647 binding, fluorescence 635 nm, higher = more signal.
The nature of assay [11]: probe aXIP binding to arrayed compounds – biochemical, NeuroSMM set, 635/667 nm fluorescence, primary screen (AID 1119).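 Note: probe is the protein aXip251-270 applied at 1 µg/mL to compound-printed slides; binding of probe to printed compounds measured as 667 nm fluorescence plus signal to noise.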 Particulars: small-molecule microarray, higher = more signal, called active from +8 up or from −8 down.
Assay [12] in a line: probe aNOTCH3 binding on compound microarray – biochemical, small-molecule microarray, 635/667 nm fluorescence, primary screen (AID 1120).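 Note: probe is a biotin-tagged antibody raised against NOTCH3 rather than NOTCH3 protein; score merges spot fluorescence near 667 nm with spot signal to noise.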 Particulars: higher = more signal.
A short description of assay [13]: probe aNOTCH2 binding on compound microarray – biochemical, small-molecule microarray, 635/667 nm fluorescence, primary screen (AID 1121).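 Note: score merges feature fluorescence read at 667 nm with its signal to noise.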 The note with it: higher = more signal.
Assay [14] has as its target Carbonic anhydrase 2 (Homo sapiens) (UniProt P00918). As to the kind of experiment: compounds binding carbonic anhydrase 2 – biochemical, small-molecule microarray, Alexa647-labelled CAII, profiling panel (AID 1122). The note with it: CAII-A647 binding fluorescence, higher = more signal.
Assay [15] can be described thus: COS7 lysate on small-molecule microarray, probe aHis, 635 nm (AID 1123).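 Note: z-score combines 667nm fluorescence intensity with signal-to-noise per printed compound spot.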 The note with it: COS7 cell lysate, fluorescence, higher = more signal.
A short description of assay [16]: probe aLAP1 signal on lysate-treated microarray – cell lysate, small-molecule microarray, COS7 lysate, primary screen (AID 1124).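 Note: lysate comes from COS7 cells expressing LAP1 and is applied at 0.3 µg/mL; score merges spot fluorescence near 667 nm with signal-to-noise over triplicate slides.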 The note with it: probe aLAP1, fluorescence, higher = more signal.
The next assay relates to Sam68 (KHDRBS1). As to the kind of experiment: compounds binding KHDRBS1 protein – biochemical, small-molecule microarray, 635 nm fluorescence, primary screen (AID 1125).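 Note: score merges 667 nm channel intensity with signal to noise over triplicate slides.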 Particulars: higher = more signal.
The subject of assay [17] is Chordin-like protein 2 (CHRDL2). As to the kind of experiment: compounds binding chordin-like 2 – biochemical, small-molecule microarray, 635 nm fluorescence, primary screen (AID 1126).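 Note: printed compound slides probed with Chrdl2 protein at 4 µg/mL for 1 h at 4 C; score merges 667 nm emission intensity with signal to noise over three replicate slides.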 The note with it: fluorescence 635 nm, higher = more signal.
The target in assay [18] is Concanavalin-A (Canavalia ensiformis) (UniProt P02866). As to the kind of experiment: compounds binding concanavalin A lectin – biochemical, small-molecule microarray, Alexa647 label, 635 nm, artefact control for SMM control protein annotation, primary screen (AID 1127).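 Note: z combines 667 nm emission intensity with signal-to-noise across three replicate slides.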 Particulars: ConA-A647 binding fluorescence, higher = more signal.
Sequence of Concanavalin-A (Canavalia ensiformis) (P02866 whole entry, looked up): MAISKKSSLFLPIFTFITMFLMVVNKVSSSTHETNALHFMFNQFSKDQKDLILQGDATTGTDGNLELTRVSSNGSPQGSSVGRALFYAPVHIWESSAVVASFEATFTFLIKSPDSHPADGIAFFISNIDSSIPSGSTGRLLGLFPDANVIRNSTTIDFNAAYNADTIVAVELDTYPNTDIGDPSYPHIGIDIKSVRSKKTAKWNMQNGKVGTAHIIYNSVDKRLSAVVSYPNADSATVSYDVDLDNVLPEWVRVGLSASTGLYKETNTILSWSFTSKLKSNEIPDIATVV

Activity calls are given as the source filed them.

Sequence of Albumin (Bos taurus) (P02769 whole entry, looked up): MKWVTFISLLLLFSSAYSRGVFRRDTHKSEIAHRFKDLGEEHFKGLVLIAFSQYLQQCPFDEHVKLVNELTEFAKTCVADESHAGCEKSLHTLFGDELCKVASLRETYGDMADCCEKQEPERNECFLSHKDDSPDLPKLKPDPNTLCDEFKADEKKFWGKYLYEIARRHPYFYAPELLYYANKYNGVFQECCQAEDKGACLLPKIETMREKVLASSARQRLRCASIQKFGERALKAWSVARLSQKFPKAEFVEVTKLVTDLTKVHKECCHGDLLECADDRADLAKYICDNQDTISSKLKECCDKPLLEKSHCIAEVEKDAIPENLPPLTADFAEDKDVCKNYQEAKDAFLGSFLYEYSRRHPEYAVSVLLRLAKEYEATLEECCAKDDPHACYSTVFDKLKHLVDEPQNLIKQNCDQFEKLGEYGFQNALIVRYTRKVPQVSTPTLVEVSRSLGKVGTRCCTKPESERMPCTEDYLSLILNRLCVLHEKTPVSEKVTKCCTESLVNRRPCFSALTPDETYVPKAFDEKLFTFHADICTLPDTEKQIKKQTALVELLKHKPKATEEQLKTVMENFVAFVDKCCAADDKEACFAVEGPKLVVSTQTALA

As to `C=CCOc1ccc([C@@H]2CC=C(C(=O)OCC)[C@H](c3cccc(Br)c3)N2S(=O)(=O)c2ccc(C)cc2)cc1`, the composite z-score in [1] is -1.07; in [3] it was 0.179; in assay [4], 1.95; in assay [5] it was 0.943; in assay [6], -0.0944; in [7] it was -0.107. For the same compound, the composite z-score was -0.54 in [8]; 0.644 in assay [9]; 1.2 in [10]; 0.64 with Albumin (Bos taurus); 0.032 in assay [12]; -0.0784 in assay [13]. Further, the composite z-score in [14] was -0.125; in [15], 0.491; in [16] it was 0.11; with Sam68 (KHDRBS1), 0.099; in assay [17] it was 0.314; in [18], 0.709. The same compound gave a z-score in [2] of -1.12. The composite Z-score in assay [11] was 0.0809 (inactive).
As to `O=C1O[C@H](c2ccccc2)[C@H](c2ccccc2)N2[C@H]1[C@@H](C(=O)N1CCCCCCC1)[C@]1(C(=O)Nc3ccccc31)[C@H]2c1ccc(O)cc1`, the composite z-score in assay [1] amounted to 1.52; in [3], 1.86; in assay [4], 3.09; in assay [5], 1.64; in assay [6], 1.63; in [7], 3.71. In addition, the composite z-score in [8] amounted to 3.66; in assay [9], 5.68; in assay [10], 3.36; with Albumin (Bos taurus), 0.052; in [12], 2.34; in assay [13] it was 1.24. In addition, the composite z-score in [14] turned out to be 0.764; in [15] it was 4.65; in assay [16] it was 1.65; in the assay on Sam68 (KHDRBS1), 1.31; in assay [17], 1.71; in assay [18], 1.17. The same compound showed a z-score in assay [2] of -1.09. Besides, the composite Z-score in assay [11] was 8.41 (active).
Turning to `O=C1OCC=C[C@H]2OC34C=CCN(CCN5CCOCC5)C(=O)[C@H]3N(CCCCCO)C(=O)[C@@H]4[C@@H]12` (stereo not given in full), the composite z-score is -1.19 in [1]; -0.258 in assay [3]; -0.234 in assay [4]; -0.953 in [5]; -0.178 in assay [6]; -0.223 in assay [7]. Besides, the composite z-score in [8] is -0.278; in assay [9] it was -0.607; in [10], 0.396; with Albumin (Bos taurus), 0.485; in assay [12], 0.0694; in [13], -0.117. Further, the composite z-score in assay [14] was 0.829; in assay [15], 2.03; in assay [16], -0.723; in the assay with Sam68 (KHDRBS1) it was -0.229; in assay [17], 0.129; in assay [18], 0.476. This compound also yielded a z-score in assay [2] of 0.557. The composite Z-score in assay [11] is -0.232 (inactive).
Take `O=C1N(CCS(=O)(=O)c2ccccc2)c2ccccc2[C@H]2OC(c3ccc(OCCCO)cc3)=N[C@@]12CCS(=O)(=O)c1ccccc1`: the composite z-score in assay [1] was 1.13; in assay [3], 0.98; in [4], 0.589; in assay [5], 0.362; in assay [6], 0.385; in assay [7], 0.359. Also, the composite z-score was 1.29 in assay [8]; 0.475 in [9]; 0.96 in assay [10]; -1.18 in the assay with Albumin (Bos taurus); 0.674 in assay [12]; 0.445 in assay [13]. For the same compound, the composite z-score in assay [14] is 0.352; in [15] it was 2.82; in assay [16] it was 0.226; with Sam68 (KHDRBS1) it was 1.29; in [17] it was 1.07; in [18], 1.16. In [2], this compound returned a z-score of 0.208. Moreover, the composite Z-score in assay [11] is 1.11 (inactive).
With `O=C1c2ccccc2[C@](Cc2ccccc2I)(C(=O)NC2CC2)[C@H](c2ccc(CO)cc2)N1Cc1ccccc1Cl`, the composite z-score in assay [1] is 1.06; in assay [3], -0.112; in [4], 0.638; in assay [5] it was 0.61; in assay [6], -0.0701; in assay [7], 0.755. Moreover, the composite z-score in assay [8] turned out to be 0.139; in assay [9], 0.747; in assay [10], 0.09; with Albumin (Bos taurus) it was 0.0646; in assay [12], 0.265; in assay [13] it was 0.0563. In addition, the composite z-score in assay [14] came to 0.574; in assay [15], 1.93; in assay [16], 0.696; in the assay on Sam68 (KHDRBS1) it was 1.31; in assay [17], 0.0424; in assay [18], 0.997. The z-score in [2] is -1.4. In [11], the composite Z-score was -0.057 (inactive).
For `COc1ccc(C#Cc2ccc3c(c2)[C@]2(C(=O)N3)[C@H](C(=O)O)[C@H]3C(=O)O[C@H](c4ccccc4)[C@H](c4ccccc4)N3[C@@H]2c2ccc(OCCO)cc2)cc1`, the composite z-score was 0.873 in assay [1]; 0.336 in assay [3]; 2.25 in assay [4]; 0.87 in [5]; -0.0617 in assay [6]; 0.0492 in assay [7]. Also, the composite z-score was determined as 0.141 in [8]; 2 in [9]; 2.28 in assay [10]; 0.92 in the assay with Albumin (Bos taurus); 0.364 in assay [12]; 0.0572 in assay [13]. Further, the composite z-score is 0.421 in assay [14]; 1.84 in assay [15]; 0.714 in assay [16]; 1.29 in the assay on Sam68 (KHDRBS1); 0.245 in [17]; 1.13 in assay [18]. This compound also showed a z-score in assay [2] of -1.92. For the same compound, the composite Z-score in assay [11] is 0.655 (inactive).
For the compound `CC(C)N1CC=CC23O[C@@H]4C=CCOC(=O)[C@@H]4[C@H]2C(=O)N(CCCCCCO)[C@@H]3C1=O` (stereo not given in full), the composite z-score in assay [1] was -0.433; in assay [3] it was -0.651; in [4], -0.815; in [5] it was -0.289; in [6], -0.18; in assay [7] it was -0.116. Moreover, the composite z-score in [8] was -0.223; in [9] it was 2.03; in assay [10], -0.92; with Albumin (Bos taurus), 0.771; in assay [12] it was -0.0697; in assay [13] it was -0.0451. Also, the composite z-score is 0.923 in assay [14]; -0.0499 in assay [15]; 1.15 in assay [16]; -0.351 with Sam68 (KHDRBS1); -1.17 in assay [17]; -0.82 in assay [18]. The z-score in [2] was -0.761. The composite Z-score in assay [11] is 0.714 (inactive).
`COC(=O)c1ccc(OC)c(/C=C\CC(CCc2ccccc2)OC(=O)c2ccncc2)c1` (stereo not given): the composite z-score in [1] was -0.0796; in assay [3], 1.45; in [4] it was -1.61; in [5] it was -1.72; in [6], -0.25; in assay [7] it was -0.117. Moreover, the composite z-score in [8] was -0.385; in assay [9] it was 0.489; in assay [10], 1.65; with Albumin (Bos taurus), -0.805; in assay [12], -0.26; in assay [13] it was -0.225. The composite z-score in assay [14] was 0.388; in [15] it was 0.721; in [16] it was 0.863; in the assay on Sam68 (KHDRBS1), 0.0029; in assay [17], 1.52; in [18], -0.363. Also, the z-score in [2] was -0.578. In addition, the composite Z-score in assay [11] was 0.302 (inactive).
On to `COc1ccc([Si](C)(C)[C@@H]2[C@@H](CC(=O)N(CCO)Cc3ccccc3)O[C@]3(C(=O)N(C)c4c(Br)cc(C)cc43)[C@H]2C)cc1`, for which the composite z-score in assay [1] was 1.26; in assay [3] it was 0.661; in [4] it was -0.87; in [5], -1.13; in assay [6], 0.168; in assay [7], -0.399. Besides, the composite z-score in assay [8] is -0.406; in assay [9], 0.13; in assay [10], 0.0978; with Albumin (Bos taurus), 0.597; in [12], -0.0918; in [13], -0.124. Besides, the composite z-score in assay [14] is 0.154; in [15] it was 0.741; in [16] it was 0.231; in the assay with Sam68 (KHDRBS1), 0.649; in [17] it was 1.4; in assay [18], -0.126. For the same compound, the z-score in assay [2] is -4.3. In [11], the composite Z-score is 0.0128 (inactive).

These data come from PubChem BioAssay.
